In PubChem BioAssay:
Calls of active or inactive are those of the source. Unless noted, no rule for the calls is given here.

Molecular target: Homeobox protein Hox-A13 (Mus musculus) (UniProt Q62424)
Test: inhibitors of HoxA13-DNA binding, primary screen, biochemical, fluorescence polarization, labeled oligonucleotide (AID 1185)
Settings: 15 min, higher = more signal, called active from +8 up or from −8 down

Sequence of Homeobox protein Hox-A13 (Mus musculus) (Q62424 whole entry, looked up): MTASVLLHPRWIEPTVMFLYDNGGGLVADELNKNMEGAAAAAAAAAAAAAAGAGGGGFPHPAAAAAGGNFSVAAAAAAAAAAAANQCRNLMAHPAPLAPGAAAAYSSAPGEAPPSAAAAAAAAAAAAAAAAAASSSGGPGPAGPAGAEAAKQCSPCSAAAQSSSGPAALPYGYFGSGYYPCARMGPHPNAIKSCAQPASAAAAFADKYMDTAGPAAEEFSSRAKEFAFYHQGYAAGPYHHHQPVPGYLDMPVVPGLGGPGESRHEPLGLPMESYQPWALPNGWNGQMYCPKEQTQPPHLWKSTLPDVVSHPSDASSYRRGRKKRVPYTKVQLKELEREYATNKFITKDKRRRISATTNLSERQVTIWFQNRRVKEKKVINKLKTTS

| SMILES | z-score |
| --- | --- |
| [N-]=[N+]=NCc1ccccc1[C@H]1OC(c2ccc(OCCCO)cc2)=N[C@@]1(Cc1ccccc1)C(N)=O | -3.61 (inactive) |
| CCOC(=O)C1=CC[C@@H](c2ccccc2)N(S(=O)(=O)c2ccc(C)cc2)[C@H]1C=C(C)C | -0.721 (inactive) |
| CCCCC(=C=CC[C@H](O)c1cccc(OCCO)c1)C[C@H](O)COCc1ccccc1 | -4.78 (inactive) |
| CN(C)C(=O)[C@]1(Cc2ccccc2N=[N+]=[N-])N=C(c2ccc(OCCCO)cc2)O[C@@H]1c1ccccc1CN=[N+]=[N-] | -4.68 (inactive) |
| COC(=O)[C@@]1(Cc2ccccc2)[C@H]2c3cc(C(=O)N(C)C)n(Cc4ccccn4)c3C[C@H]2CN1C(=O)c1ccccc1 | -4.92 (inactive) |
| COC(=O)[C@]1(Cc2ccccc2CN=[N+]=[N-])N=C(c2ccc(OCCCO)cc2)O[C@@H]1c1ccccc1CN=[N+]=[N-] | 0.13 (inactive) |
| C=CCN1C(=O)[C@@]2(O[C@@H](CCn3cc([C@H](O)c4ccccc4)nn3)[C@H]([Si](C)(C)c3ccc(OC)cc3)[C@H]2C)c2cc(NC(=O)c3ccc(OC)cc3)ccc21 | -4.41 (inactive) |
| CCCC[C@@H](O)C1=C(COc2ccccc2)Cn2c(=O)n(-c3ccccc3)c(=O)n2[C@H]1CO | -6.48 (inactive) |
| CC[C@@H]1[C@@H]2C3C(=O)N(CC)C(=O)C3CC(=O)[C@@H]2[C@H](c2ccc(C)cc2)N1S(=O)(=O)c1ccc(C)cc1 (stereo partly specified) | -3.54 (inactive) |
| COc1ccc([Si](C)(C)[C@@H]2[C@@H](CC(=O)N3Cc4ccccc4C[C@H]3CO)O[C@]3(C(=O)N(Cc4cccc(N5CCCCC5=O)c4)c4ccccc43)[C@H]2C)cc1 | -2.57 (inactive) |

System: not listed separately
Test: inhibitors of hydroxyurea-induced Chk1 phosphorylation, primary screen, imaging, HeLa, phospho-Chk1 antibody, percent positive cells (AID 1186)
Settings: hydroxyurea-induced phospho-Chk1 immunofluorescence imaging, higher = more signal

| SMILES | z-score |
| --- | --- |
| Cc1cc(C)c(C(O)C2C=CC3C(=O)N(c4ccccc4)C(=O)C3N2Nc2ccccc2)c(C)c1 (stereo unspecified) | 0.826 (inactive) |
| CC(C)NC(=O)[C@@]1(Cc2ccccc2I)c2ccccc2C(=O)N(Cc2ccccc2C(F)(F)F)[C@H]1c1ccc(CO)cc1 | -0.195 (inactive) |
| COc1ccc(CCNC(=O)[C@@H]2c3ccccc3C(=O)N(Cc3ccccc3)[C@H]2c2ccc(CO)cc2)cc1 | -0.938 (inactive) |
| COC(=O)C(CC#Cc1ccc2c(c1)[C@]1(C(=O)N2)[C@H](c2ccccc2OCCO)N2[C@H](c3ccccc3)[C@H](c3ccccc3)OC(=O)[C@H]2[C@@H]1C(=O)Nc1nc2ccccc2s1)C(=O)OC | -0.0918 (inactive) |
| C=CCN1C(=O)[C@@]2(O[C@@H](CCO)[C@H]([Si](C)(C)c3ccc(OC)cc3)[C@H]2C)c2cc(NC(=O)[C@H](C)O)ccc21 | -0.455 (inactive) |
| O=C(O)[C@]1(CCS(=O)(=O)c2ccccc2)N=C(c2ccc(OCCCO)cc2)O[C@@H]1c1ccccc1 | -0.178 (inactive) |
| CC1=C2[C@@H](CCc3ccccc3)OB(O)C[C@@H]2[C@@H]2C(=O)C=CC(=O)[C@@H]2C1 | 1.15 (inactive) |
| CN(C)C(=O)[C@@]1(CCC(=O)OC(C)(C)C)COC(c2ccc(OCCCO)cc2)=N1 | -0.0526 (inactive) |
| COCCOC(=O)N1C(=O)[C@@]2(c3cc(C#CCC(C(=O)OC)C(=O)OC)ccc31)[C@H](C(=O)N1CCCCCCC1)[C@H]1C(=O)O[C@H](c3ccccc3)[C@H](c3ccccc3)N1[C@@H]2c1ccc(O)cc1 | -0.15 (inactive) |
| COc1ccc([Si](C)(C)[C@@H]2[C@@H](CCO)O[C@]3(C(=O)N(Cc4ccccc4)c4ccc(N5CCCCC5=O)cc43)[C@H]2C)cc1 | -1.71 (inactive) |
| Cc1ccc(N2C(=O)c3ccccc3[C@](C)(C(=O)NC(C)C)[C@@H]2c2ccc(CO)cc2)nc1 | 0.0932 (inactive) |
| COC(=O)[C@]1(Cc2ccccc2N=[N+]=[N-])N=C(c2ccc(OCCCO)cc2)O[C@@H]1c1ccccc1 | -0.88 (inactive) |
| C=CC[C@]1(C(=O)NCC(O)CO)N=C(c2ccc(OCCCO)cc2)O[C@H]1c1ccccc1N=[N+]=[N-] (stereo partly specified) | -0.353 (inactive) |
| C=C(/C(=C/C[C@@H](OC(C)=O)c1ccccc1OCCO)c1cnc2ccccc2c1)C(C)C | 0.642 (inactive) |
| CCN(CC)c1ccc(N2CC=CC34O[C@@H]5/C=C\CCCOC(=O)C5[C@H]3C(=O)N(CCCCCCO)[C@@H]4C2=O)cc1 (stereo partly specified) | -0.0771 (inactive) |
| COCCCNC(=O)[C@@]1(Cc2ccccc2N=[N+]=[N-])N=C(c2ccc(OCCCO)cc2)O[C@H]1c1ccccc1CN=[N+]=[N-] | -0.314 (inactive) |
